# The source made the active and inactive calls. Unless noted, how the calls were made is not given here.
# What was measured:
# [1] = A549 cell viability effects, profiling panel, calcein-AM fluorescence, 48 h, basal (AID 1162); settings: higher = more signal; further: test concentration not given here
# [2] = adipocyte viability effects, profiling panel, cell-based, 3T3-L1 adipocytes, calcein-AM fluorescence, 48 h, basal (AID 1163); settings: 3T3-L1 adipocytes viability, higher = more signal; further: test concentration not given here
# [3] = HepG2 cell viability effects, profiling panel, calcein-AM fluorescence, 48 h, basal (AID 1164); settings: higher = more signal; further: test concentration not given here
# [4] = MM1S cell viability effects, profiling panel, calcein-AM fluorescence, 48 h, basal (AID 1165); settings: higher = more signal;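 further: viability of MM1S multiple myeloma cells under basal unstimulated conditions; test concentration not given here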
# [5] = basal RPMI8226 viability, no added stimulus, profiling panel, cell-based, calcein-AM fluorescence, 48 h, PK04 Diversity Set (AID 1166); settings: RPMI8226 myeloma viability, higher = more signal;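 further: cells grown under basal conditions without added stimulus; test concentration not given here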
# [6] = basal HepG2 mitochondrial membrane potential changes, profiling panel, cell-based, JC-1 fluorescence, 24 h, 100 nL compound (AID 1167); settings: higher = more signal; further: test concentration not given here
# [7] = basal 3T3-L1 adipocyte mitochondrial potential changes, profiling panel, cell-based, JC-1 fluorescence, 3T3-L1 adipocytes, 24 h, 100 nL compound (AID 1168); settings: JC-1 mitochondrial fluorescence, higher = more signal, called active from +8 up or from −8 down; further: test concentration not given here
# [8] = basal RPMI8226 mitochondrial membrane potential changes, profiling panel, cell-based, JC-1 fluorescence, 24 h, 100 nL compound (AID 1169); settings: RPMI8226 myeloma, JC-1 mitochondrial potential fluorescence, higher = more signal; further: test concentration not given here
# [9] = basal MM1S mitochondrial membrane potential changes, profiling panel, cell-based, JC-1 fluorescence, 24 h, 100 nL compound (AID 1170); settings: higher = more signal; further: test concentration not given here
# [10] = A549 lung cancer cell viability effects, profiling panel, resazurin fluorescence, 24 h, PK04 Diversity Set (AID 1171); settings: higher = more signal, called active from +8 up or from −8 down; further: test concentration not given here
# [11] = HepG2 liver cancer cell viability effects, profiling panel, resazurin fluorescence, 24 h, PK04 Diversity Set (AID 1172); settings: higher = more signal; further: test concentration not given here
# [12] = basal S. cerevisiae growth modulation, no modifier, primary screen, OD600, strain BY4716, 24 h, basal condition (AID 1173); settings: OD600, 24 h, higher = more signal, called active from +8 up or from −8 down
# [13] = MM1S myeloma cell viability, profiling panel, resazurin fluorescence, basal, 24 h, PK04 Diversity Set (AID 1174); settings: higher = more signal, called active from +8 up or from −8 down;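 further: MM1S multiple myeloma cell line; test concentration not given here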
# [14] = biological target: Dihydroorotate dehydrogenase (quinone), mitochondrial (Plasmodium falciparum (isolate 3D7)) (UniProt Q08210); assay: PfDHODH enzyme inhibitors, primary screen, biochemical, C-terminal His tag, absorbance 600 nm (AID 1175); settings: DCIP absorbance 600 nm, higher = more signal, called active from +8 up or from −8 down;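 further: recombinant parasite enzyme with a five histidine tag at its C terminus; test concentration not given here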
# Dihydroorotate dehydrogenase (quinone), mitochondrial (Plasmodium falciparum (isolate 3D7)), sequence (Q08210 whole entry, looked up): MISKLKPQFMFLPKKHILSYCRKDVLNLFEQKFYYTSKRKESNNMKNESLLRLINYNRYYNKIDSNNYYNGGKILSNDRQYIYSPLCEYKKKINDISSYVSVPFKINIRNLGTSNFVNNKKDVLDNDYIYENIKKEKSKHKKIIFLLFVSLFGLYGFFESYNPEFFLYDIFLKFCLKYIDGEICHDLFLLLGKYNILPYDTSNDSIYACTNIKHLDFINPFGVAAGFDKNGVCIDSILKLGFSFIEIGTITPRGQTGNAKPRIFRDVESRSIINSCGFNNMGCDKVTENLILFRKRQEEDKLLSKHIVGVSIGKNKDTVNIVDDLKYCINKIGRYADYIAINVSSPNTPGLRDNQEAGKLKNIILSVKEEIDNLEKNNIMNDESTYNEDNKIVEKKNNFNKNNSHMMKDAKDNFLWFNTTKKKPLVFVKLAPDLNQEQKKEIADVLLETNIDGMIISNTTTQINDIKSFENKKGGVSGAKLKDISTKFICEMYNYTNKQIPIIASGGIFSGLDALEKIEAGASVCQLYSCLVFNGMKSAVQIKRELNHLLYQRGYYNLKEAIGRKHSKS
# [15] = P. aeruginosa biofilm formation inhibitors, primary screen, strain PAO1, LB-PBS medium, absorbance 600 nm (AID 1176); further: test concentration not given here; settings: P. aeruginosa PAO1 growth/biofilm, A600, 12 h; higher = more signal
# [16] = S. cerevisiae RM11-1a growth modifiers, primary screen, strain RM11-1a, OD600, basal, 24 h (AID 1177); settings: OD600, 24 h, higher = more signal, called active from +8 up or from −8 down;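 further: cultures grown under basal conditions with no added stressor; test concentration not given here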
# [17] = E. coli acrAB mutant growth effects, primary screen, E. coli filamentation inducers, strain DRC39, OD650, 24 h (AID 1178); settings: higher = more signal, called active from +8 up or from −8 down;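 further: growth measured as culture turbidity by optical density at 650 nm; test concentration not given here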
# [18] = E. coli acrAB mutant growth effects, primary screen, E. coli filamentation inducers, strain DRC39, OD650, 48 h (AID 1179);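 further: screen aims at cell division blockers that make cells filament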; settings: E. coli DRC39 delta-acrAB growth, higher = more signal, called active from +8 up or from −8 down
# [19] = RPMI8226 myeloma cell viability, profiling panel, resazurin fluorescence, basal, 24 h, PK04 Diversity Set (AID 1180); settings: higher = more signal;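 further: RPMI8826 multiple myeloma cell line at 5000 cells per well; test concentration not given here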
# [20] = biological target: E3 ubiquitin-protein ligase XIAP (Homo sapiens) (UniProt P98170); assay: XIAP binders, primary screen, biophysical, small-molecule microarray, fluorescence 635 nm (AID 1181); settings: small-molecule microarray binding, higher = more signal;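 further: score merges 667 nm emission and signal to noise over triplicate slides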
# E3 ubiquitin-protein ligase XIAP (Homo sapiens), sequence (P98170 whole entry, looked up): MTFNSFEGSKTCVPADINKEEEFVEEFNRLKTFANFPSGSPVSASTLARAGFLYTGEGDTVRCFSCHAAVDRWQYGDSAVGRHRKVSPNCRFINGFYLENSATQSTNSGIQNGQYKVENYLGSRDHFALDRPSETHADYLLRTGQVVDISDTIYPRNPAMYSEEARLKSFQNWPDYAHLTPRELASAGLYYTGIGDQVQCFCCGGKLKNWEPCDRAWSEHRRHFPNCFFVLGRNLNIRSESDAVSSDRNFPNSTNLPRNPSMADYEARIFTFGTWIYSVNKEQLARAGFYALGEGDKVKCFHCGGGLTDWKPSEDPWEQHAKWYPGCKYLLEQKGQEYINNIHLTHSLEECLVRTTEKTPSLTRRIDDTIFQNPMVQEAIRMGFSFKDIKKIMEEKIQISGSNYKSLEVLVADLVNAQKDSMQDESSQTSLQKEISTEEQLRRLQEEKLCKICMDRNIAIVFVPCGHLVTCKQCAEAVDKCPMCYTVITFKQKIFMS
Compound,z-score [1],z-score [2],z-score [3],z-score [4],z-score [5],z-score [6],z-score [7],z-score [8],z-score [9],z-score [10],z-score [11],z-score [12],z-score [13],composite z-score [14],z-score [15],z-score [16],z-score [17],z-score [18],z-score [19],composite z-score [20]
O=C(NCc1ccccc1)[C@@]1(CCS(=O)(=O)c2ccccc2)N=C(c2ccc(OCCCO)cc2)O[C@H]1c1ccccc1,0.364,-0.153,-0.203,-0.335,-0.672,1.17,0.802 (inactive),-0.935,-1.58,-0.541 (inactive),1.36,1.01 (inactive),-0.705 (inactive),1.05 (inactive),-0.0304 (inactive),1.46 (inactive),0.714 (inactive),1.62 (inactive),0.448,0.202
CO[C@H]1O[C@H](CO)[C@@H](OC(=O)Nc2ccc(Br)cc2)[C@H](OC(=O)c2cc3ccccc3[nH]2)[C@H]1OC(=O)c1cc2ccccc2[nH]1,-2.49,0.266,-2.58,-3.23,-3.2,-2.38,2.37 (inactive),-0.589,-0.634,-5.8 (inactive),-3.36,-0.98 (inactive),-2.32 (inactive),-1.2 (inactive),1.16 (inactive),-1.02 (inactive),1.21 (inactive),1.78 (inactive),-4.77,-0.0011
[N-]=[N+]=Nc1ccccc1C[C@]1(C(=O)NCC(O)CO)N=C(c2ccc(OCCCO)cc2)O[C@H]1c1ccccc1N=[N+]=[N-] (stereo not given in full),-1.04,-0.676,-1.12,-2.98,-3.14,-0.162,0.153 (inactive),-1.19,-1.3,-1.19 (inactive),-1.01,-1.14 (inactive),-2.08 (inactive),0.139 (inactive),-0.428 (inactive),1.52 (inactive),-0.0211 (inactive),0.622 (inactive),-1.99,0.0968
O=C1NCC(=O)N2[C@@H]1C[C@@H](C(=O)O)[C@H]2c1cccc(OCCO)c1,0.278,-0.856,0.662,0.301,0.362,2.32,-0.16 (inactive),0.529,-0.514,-0.229 (inactive),0.0195,-0.816 (inactive),-0.159 (inactive),0.97 (inactive),-0.53 (inactive),0.569 (inactive),-0.151 (inactive),0.524 (inactive),-0.828,3.93
C=CCN1C(=O)[C@]2(O[C@H](CCO)[C@@H]([Si](C)(C)c3ccc(OC)cc3)[C@@H]2C)c2cc(N3CCCCC3=O)ccc21,-1.25,0.257,-2.15,-2.54,-3.82,-0.61,-0.305 (inactive),-0.982,-1.63,-3.52 (inactive),-3.6,1.22 (inactive),-5.89 (inactive),-1.45 (inactive),-0.577 (inactive),2.97 (inactive),0.575 (inactive),-0.648 (inactive),-6.02,-0.258
O=C(C1N=C(c2ccc(OCCCO)cc2)N(c2ccccc2)O1)N1CCOCC1 (stereo not given),0.895,0.349,0.0818,0.932,1.22,0.0222,0.645 (inactive),-1.06,-1.05,0.298 (inactive),0.55,-1.3 (inactive),0.466 (inactive),-1.09 (inactive),-0.91 (inactive),-1 (inactive),1.42 (inactive),1.92 (inactive),2.12,-0.163
O=C1C2C=CC(C(O)c3ccc(F)cc3)N(Nc3ccccc3F)C2C(=O)N1c1ccccc1 (stereo not given),-1.39,-1.1,-1.47,-0.389,-0.233,-1.73,-1.08 (inactive),-0.143,0.396,0.0853 (inactive),-0.395,-1.9 (inactive),-0.63 (inactive),0.306 (inactive),0.599 (inactive),0.0815 (inactive),-0.554 (inactive),-0.184 (inactive),-0.292,0.0029
CN(C)C(=O)[C@@]1(Cc2ccccc2CN=[N+]=[N-])N=C(c2ccc(OCCCO)cc2)O[C@H]1c1ccccc1,-0.62,-0.476,-1.18,-3.03,-3.94,-0.807,-0.215 (inactive),-0.988,-2.52,-0.325 (inactive),0.0128,1.11 (inactive),-1.82 (inactive),1.12 (inactive),0.41 (inactive),1.39 (inactive),0.316 (inactive),0.0743 (inactive),-3.38,-0.0118
CC(C)(C)OC(=O)CC[C@]12N=C(c3ccc(OCCCO)cc3)O[C@H]1c1ccccc1N(CCS(=O)(=O)c1ccccc1)C2=O,1.16,0.308,1.44,-1.52,-0.568,-0.784,1.45 (inactive),-1.09,-0.719,-1.71 (inactive),0.0763,0.688 (inactive),-3.32 (inactive),0.017 (inactive),2.21 (inactive),1.84 (inactive),0.908 (inactive),0.0504 (inactive),-1.19,0.0761

# Reference: PubChem BioAssay
